# Screening data from PubChem BioAssay.
# Sampled rows, rich in hits. Any-hit rate of the full collection: about 0.77%.
# RecA splice inh = blocks M. tuberculosis RecA intein splicing; cell-free RecA intein splicing, fluorescence; inhibition, % (concentration not given with the values); 0.75% of 290,000 active; AID 2221; in the data active = inhibition above about 30%;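 also: 0% = vehicle wells and 100% = reference inhibitor control wells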
# Mtb RmlCD inh = M. tuberculosis RmlC/RmlD inhibition; RmlC+RmlD coupled enzyme assay, percent inhibition; primary screen in compound mixtures; P9WH09+P9WH11; 0.03% of 160,000 active; inhibition, % at 3.6 µM; in the data active = inhibition mostly above about 34%, no sharp cut-off
# Target sequence (P9WH09 whole entry, looked up): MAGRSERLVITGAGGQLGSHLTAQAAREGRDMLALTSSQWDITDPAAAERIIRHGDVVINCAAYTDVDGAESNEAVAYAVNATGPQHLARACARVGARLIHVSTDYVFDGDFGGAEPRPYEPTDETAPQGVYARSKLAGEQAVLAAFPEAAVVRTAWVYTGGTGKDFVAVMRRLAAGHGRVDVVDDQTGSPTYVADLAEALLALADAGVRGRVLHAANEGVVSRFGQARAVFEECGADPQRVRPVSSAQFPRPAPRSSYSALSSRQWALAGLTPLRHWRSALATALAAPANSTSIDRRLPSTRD
# Target sequence (P9WH11 whole entry, looked up): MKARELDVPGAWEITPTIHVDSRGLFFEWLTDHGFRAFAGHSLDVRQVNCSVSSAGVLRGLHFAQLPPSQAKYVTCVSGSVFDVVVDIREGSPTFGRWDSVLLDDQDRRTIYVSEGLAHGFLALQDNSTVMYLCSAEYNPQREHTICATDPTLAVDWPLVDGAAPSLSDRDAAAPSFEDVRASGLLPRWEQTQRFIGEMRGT
# GFP chromo cs = counter-screen: blocks GFP chromophore formation; shares compounds with RecA splice inh; cell-free GFP chromophore formation, fluorescence; EC50, µM; 83% of 2,100 active; call rule not given here
# Active calls of the source: *; ? = inconclusive; nt = no result given.
SMILES,RecA splice inh,Mtb RmlCD inh,GFP chromo cs
CN1CCN(C2=C(Cl)C(=O)N(CCc3ccccc3)C2=O)CC1,3,-2,nt
O=C(O)c1cccc2c1C(=O)c1ccccc1C2=O,-3,-1,nt
CCc1ccc(-c2cc(C)no2)cc1S(=O)(=O)Nc1cc(C)ccn1,-2,nt,nt
COc1ccc(C2CC(c3ccccc3OC(C)=O)=NN2C(=O)/C=C/c2ccccc2)cc1OC (stereo not given),25,-3,nt
COc1ccccc1N1CCN(C(=O)CCc2ccccc2)CC1,3,nt,nt
Fc1ccc(CN2CCCN(C(=S)Nc3ccc(F)cc3)CC2)cc1,0,6,nt
COCCn1c(N)c(C(=O)NCc2cccs2)c2nc3ccccc3nc21,62*,-7,>38
COc1cccc(-c2cc(=O)[nH][nH]2)c1,98*,nt,2.2*
COc1cc(C(C(=O)NC2CCCCC2)N(Cc2ccco2)C(=O)c2cnccn2)cc(OC)c1OC (stereo not given),-2,-9,nt
CN1C(=O)N(C)C(=O)C2(Cc3cc(N)ccc3N3CCN(c4ccccc4F)CC32)C1=O (stereo not given),10,4,nt
N#Cc1cnn2c(-c3ccccc3)ccnc12,1,11,nt
Cc1[nH]n(-c2ccccc2)c(=O)c1C(C[N+](=O)[O-])c1ccc(Cl)cc1 (stereo not given),82*,4,15*
CCC1CO/C(=C(\C(Cl)=C(Cl)Cl)[N+](=O)[O-])N1Cc1ccc(Cl)nc1 (stereo not given),-1,nt,nt
C=CCOc1cccc(C(=O)/C=C2/C(=O)Nc3ccccc32)c1,4,nt,nt
O=C1/C(=C\c2cccc(O)c2O)SC(=S)N1Cc1ccccc1,36*,nt,39*
CC1=NNC(=O)/C1=C\c1cn(-c2ccccc2)nc1-c1ccccc1,97*,-10,1.8*
COc1ccc(OC)c(NC(=O)Nc2ccc(O)c3ccccc23)c1,78*,nt,1.2*
Cc1sc2ncnc(Sc3ccccc3C(=O)O)c2c1C,-3,0,nt
O=c1cc(C2CCNCC2)[nH][nH]1,87*,-5,5.4*
c1ccc(CCNCc2cccs2)cc1,33*,nt,>38
O=c1cc(-c2ccccc2Cl)oc2c(NS(=O)(=O)c3cc(Cl)cc(Cl)c3O)ccc(O)c12,26,nt,nt
Cn1c(/C=N/Nc2nc3ccccc3[nH]2)nc2ccccc21,7,-8,nt
Cc1[nH]nc2c1C(c1ccc(Cl)cc1)C(C#N)=C(N)O2 (stereo not given),75*,-5,29*
CN(C(=O)COC(=O)CNC(=O)c1ccccc1F)C1CCCCC1,0,nt,nt
CCOC(=O)c1ccc(NC(=O)CSc2nnc(CNc3ccc(C)cc3)n2C)cc1,-2,nt,nt
SMILES,RecA splice inh,Mtb RmlCD inh,GFP chromo cs
O=C(O)/C=C/C(=O)N1N=C(c2ccco2)CC1c1ccco1 (stereo not given),5,nt,nt
CC1=NN(c2ccccc2)C(=O)C1,89*,nt,3.1*
Cc1ccc(S(=O)(=O)N2CCC(=O)N(CCOCc3cccc(F)c3)CC2)cc1,-1,nt,nt
O=C(Nc1ccc(Cl)cc1)/C(=C/c1cccc(O)c1)c1nc2ccccc2s1,46*,17,21*
CC(NC(=O)c1ccco1)C(=O)N1CCN(C(c2ccccc2)c2ccccc2)CC1 (stereo not given),6,nt,nt
CCCCCCOc1ccc(C(=O)O)cc1,0,-11,nt
O=C1CCCC2=C1C(c1ccc3c(c1)OCO3)c1c([nH]n(-c3ccccc3)c1=O)N2 (stereo not given),74*,-3,14*
COC(=O)CCCNC(=O)c1ccc(OS(=O)(=O)c2cc([N+](=O)[O-])ccc2C)cc1,1,nt,nt
CN1CCN(c2ccc([N+](=O)[O-])c3no[n+]([O-])c23)CC1,86*,-11,>38
O=C1c2ccccc2C(=O)N1c1ccc(Cl)cc1,nt,4,nt
O=C(CSCc1ccc(Cl)cc1)N/N=C/c1c(Cl)cccc1Cl,3,nt,nt
CC(C)N(Cc1nccn1C)C(=O)c1cc(COc2cccc(C(F)(F)F)c2)on1,-1,nt,nt
Clc1cccc(OCCn2ccnc2)c1,-1,nt,nt
C=CCNC1=C(Cl)C(=O)N(c2cccc(Cl)c2Cl)C1=O,28,nt,nt
CC(=O)NC(Cc1ccccc1)C(C)=O (stereo not given),-2,-7,nt
Cc1nn(-c2ccccc2)nc1C(N)=O,-1,-7,nt
O=C(O)c1cc2c([nH]c1=O)CCCC2,1,4,nt
COc1cc(/C=C/c2[nH]c(=O)[nH]c(=O)c2[N+](=O)[O-])cc([N+](=O)[O-])c1O,-1,nt,nt
COc1ccc2c(c1OC)C(=O)OC2N1C(=O)CC[C@H]1C(=O)NCC1CCCO1 (stereo not given in full),-1,nt,nt
CCOc1cc(C(c2c(C)[nH][nH]c2=O)c2c(C)[nH][nH]c2=O)ccc1OC(=O)c1cccc([N+](=O)[O-])c1,92*,12,0.44*
CCN(CC)c1ccc(/C=N/Nc2nc(C)cc(=O)[nH]2)c(O)c1,39*,7,>38
CC1CCCC(C)N1CCCNC(=O)Cn1ncc2c([nH]c3ccccc32)c1=O (stereo not given),1,nt,nt
O=C1/C(=C\c2cc([N+](=O)[O-])ccc2O)SC(=S)N1Cc1ccc(Cl)cc1,52*,nt,35*
Cc1nnc(SCC(=O)c2ccc(C(C)C)cc2)s1,-2,nt,nt
Cc1ccc2nc(C)c(Cl)c(=O)n2c1,-1,13,nt
SMILES,RecA splice inh,Mtb RmlCD inh,GFP chromo cs
CCSc1nnc(NC(=O)C2CCCCC2C(=O)OCC(F)(F)C(F)F)s1 (stereo not given),3,8,nt
Cc1nc(-c2ccc(C(=O)Nc3ccccc3F)cc2)cs1,0,0,nt
CC1=NN(c2ccccc2)C(=O)/C1=C\c1cc(C)n(-c2cccnc2)c1C,33*,9,31*
COc1ccc(NC(=O)CN(C)C(=O)CSc2nc3ccccc3s2)cc1,2,nt,nt
CCNC(=O)c1ccccc1-c1nc(-c2ccccc2)no1,30*,12,>38
CCOC(=O)c1sc(N(Cc2ccccc2)C(=O)COC(=O)c2ccccc2O)nc1C,-2,26,nt
O=C(Cc1cc(=O)[nH][nH]1)N/N=C/C(Cl)=C/c1ccccc1,81*,-9,6*
COC(=O)C(C(C)=O)C1=C/C(=N\S(=O)(=O)c2ccc(C)cc2)c2ccccc2C1=O (stereo not given),18,nt,nt
COc1ccc(OCC(=O)N/N=C2\CCCCc3ccccc32)cc1,4,nt,nt
CC(NC(=O)Cn1ncc(Cl)c(Cl)c1=O)C12CC3CC(CC(C3)C1)C2 (stereo not given),49*,-5,?
CN(Cc1ccccc1)c1c([N+](=O)[O-])c(=O)n(C)c2ccccc12,-5,-6,nt
CN1CCN(c2ccc([N+](=O)[O-])cc2NC(=O)c2ccco2)CC1,0,nt,nt
COc1ccc(N(CC(=O)NC(C)(C)C)C(=O)CCC(=O)Nc2nccs2)cc1,0,nt,nt
NC(=S)Nc1ccc2cn[nH]c2c1,2,17,nt
CC(=O)N1CC2(c3ccccc3)CN(C(C)=O)CC(c3ccccc3)(C1)C2=O,62*,-7,>38
CN(CC(=O)Nc1ccc(F)cc1)C(=O)c1ccccc1OCc1ccc(F)cc1,6,nt,nt
CCCCCCCCCCC[N+](C)(C)CC/C=C1/c2ccccc2Sc2ccc(Cl)cc21,63*,nt,9.5*
Cc1ccc(NCC(=O)c2ccccc2)cc1Cl,-1,53,nt
